High-throughput results (PubChem BioAssay)
SMN2 splice up: SMN2 splice variant enhancement. Potency, µM (titrated, usually from 46.1 µM), for the others: at the top dose activity change, positive = activation, actives largely listed as activators. HEK293 SMN2-luciferase splicing reporter, luminescence, 30-36 h. hit rate 2.8% among 210,000; note: % of control where 0% means no effect; nearly all actives have a fitted effect of over 55% in size
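HEK293 cells carry an SMN2 […]–luciferase reporter in which exon 7 inclusion puts luciferase in frame. Cells were plated 10-12 h before compound addition, then incubated 30-36 h at 37C. ONE-Glo luminescence was read; sodium butyrate at 4.5 mM final served as control.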
NPC1 promoter act: activates the NPC1 promoter | Huh7 NPC1 promoter luciferase reporter, 24 h | Potency, µM (highest dose often 9.22 µM), for inactives: top-dose activation, actives largely listed as activators | hit rate 2.4% among 320,000; note: % of control where 0% means no effect; nearly all actives have a fitted effect of over 60% in size
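NPC1 promoter–luciferase Huh7 cells; 24 h compound; luminescence.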
FLuc modulator: counter-screen for miR-21 project: firefly luciferase inhibitors or activators | purified FLuc, Km substrates, luminescence inhibition | Potency, µM (top dose mostly 57.5 µM), without a hit: top-dose activity change, negative = inhibition, actives largely listed as inhibitors | hit rate 6.9% among 360,000 | AID 588342;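 note: plate controls were vehicle for no effect and reference inhibitor for full effect; nearly all actives have a fitted effect of over 55% in size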
Target sequence (P08659 whole entry, looked up): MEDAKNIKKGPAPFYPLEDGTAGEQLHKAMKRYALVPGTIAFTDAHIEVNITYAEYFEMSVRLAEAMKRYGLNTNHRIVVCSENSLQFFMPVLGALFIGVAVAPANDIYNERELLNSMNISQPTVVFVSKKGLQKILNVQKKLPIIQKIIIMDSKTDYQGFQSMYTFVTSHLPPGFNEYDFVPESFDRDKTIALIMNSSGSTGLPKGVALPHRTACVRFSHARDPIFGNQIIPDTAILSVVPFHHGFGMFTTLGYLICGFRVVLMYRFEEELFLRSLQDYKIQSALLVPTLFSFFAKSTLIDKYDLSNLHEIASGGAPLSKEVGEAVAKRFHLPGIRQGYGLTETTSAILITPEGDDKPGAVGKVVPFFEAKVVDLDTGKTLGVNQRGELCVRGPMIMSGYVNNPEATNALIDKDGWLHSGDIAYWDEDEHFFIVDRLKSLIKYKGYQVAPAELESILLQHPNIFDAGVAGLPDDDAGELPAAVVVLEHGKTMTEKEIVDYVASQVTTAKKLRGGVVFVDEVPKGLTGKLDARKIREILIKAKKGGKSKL
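Purified P. pyralis luciferase (10nM final) with 10uM D-luciferin and 10uM ATP (Km levels) in 50mM Tris acetate pH 7.5, 10mM Mg acetate, 0.01% Tween-20, 0.05% BSA; qHTS 6-point titration, ~60 µM downward; luminescence read.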
Luc counter: Kinase-Glo luciferase inhibition (counter-screen). Q27757. Kinase-Glo luciferase, ATP luminescence, 8 min. Potency, µM (titrated, usually from 38.3 µM), for inactives: at the top dose activity change, negative = inhibition, actives largely listed as inhibitors. hit rate 0.28% among 200,000. AID 1379; note: % is set by controls: 0 for no effect and ±100 for the full control effect; nearly all actives have a fitted effect of over 60% in size
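Substrate mix (final 50 mM imidazole pH 7.2, 50 mM KCl, 7 mM MgCl2, 10 uM ATP, 0.01% Tween 20, 0.05% BSA) plus pin-tool compound, then Kinase-Glo detection mix; 8 min ambient, luminescence read.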
Rab9 promoter act: activators of Rab9 promoter; Potency, µM (doses to about 9.22 µM), without a hit: at the highest dose activation, negative = inhibition, actives largely listed as activators; Huh7 Rab9 promoter-luciferase reporter, luminescence, 24 h; AID 485297; hit rate 2.8% among 320,000; note: % of control where 0% means no effect; nearly all actives have a fitted effect of over 60% in size
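Luminescence from Amplite-detected luciferase (10 minutes, ambient) reports Rab9 promoter activation. Before that, stable Rab9-luciferase Huh7 cells (1500/well, reduced-serum OP-MEM I plus 10% FBS) were exposed to compound for 24 hours at 37C.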
Active calls of the source: *; u = inconclusive; x = no result shown; [ ] = dose if it differs, or a comment. A selection: hits, their analogues and other compounds. The true share with any hit is near 7.3%. Calls come from the whole dose curve; as a rule, active = well fitted curve in the direction sought with a large enough effect; inconclusive = small, poorly fitted or top-dose-only effect, or another doubt; inactive = no such curve, though single readings can be large; an effect the other way counts as inactive or inconclusive. Potency is the fitted concentration of half-maximal effect.

SMILES	SMN2 splice up	NPC1 promoter act	FLuc modulator	Luc counter	Rab9 promoter act
COc1ccc(Nc2nc3ccccc3nc2NS(=O)(=O)c2ccc(Cl)cc2)cc1OC	-7%	x	6.7µM*	x	x
Cc1ccc(-c2cc(-c3n[nH]c(=S)o3)c3ccccc3n2)cc1	-63%	-8%	19µM*	2%	-8%
Cc1nc(NC(=O)c2cccs2)ccc1Br	11µM*	3.5µM*	6µM*	-13%	3.5µM*
CC(C)CN1C(=O)c2ccc(C(=O)NCc3ccccn3)cc2C1=O	x	4%	7%	x	0%
COc1cccc(-n2cc(C(=O)Oc3cccc(C(F)(F)F)c3)c3ccccc3c2=O)c1	x	x	-2%	x	x
O=C(CNc1ccc2c(c1)OCO2)N/N=C\c1ccccc1Cl	1%	0%	u	-1%	-5%
O=C1c2ccccc2C(=O)N1OCc1ccccc1	-4%	4%	u	-10%	-5%
O=C(c1cc(-c2cccs2)on1)N1CCc2ccccc2C1	0%	-3%	19µM*	3%	2%
O=C(O)c1cc(N/N=C/C=C/c2ccccc2)ccc1Cl	10µM*	0.4µM*	7.6µM*	2%	0.35µM*
Cc1ccc(-c2csc(NC(=S)NC(=O)c3cc4ccccc4o3)n2)cc1	u	25%	-2%	-2%	28%
N/C(=N\OC(=O)c1ccccc1[N+](=O)[O-])c1cccnc1	24%	16%	u	-1%	22%
CCn1nccc1C(=O)Nc1nccs1	-2%	-1%	9%	-1%	-7%
COc1cccc(C(=O)Nc2ccc(NC(C)=O)cn2)c1	u	u	21µM*	-5%	u
COc1ccc(C(=O)NCCc2nc3cc([N+](=O)[O-])ccc3n2C)cc1	x	-1%	-10%	x	-11%
CN(C(=O)c1cccs1)c1ccc(OCC(=O)Nc2ccc(C(=O)O)cc2)cc1	x	-3%	17µM*	x	0%
O=C(CSc1nnc(NC2CCCCC2)s1)Nc1ccc2c(c1)C(=O)c1ccccc1C2=O	11µM*	3.5µM*	u	0%	2.8µM*
COc1cc(/C=N/NC(=O)c2cnccn2)cc(OC)c1OC	14%	3%	3%	3%	-1%
COc1ccc(-c2cn3nc(SCC(=O)NCC4CCCO4)ccc3n2)cc1 (stereo not drawn)	x	u	2.7µM*	x	1.6µM*
COc1ccc(NC(=S)NCc2cccs2)cc1	u	-1%	u	-2%	4%
Cc1ccc2nc(N(CCCN(C)C)C(=O)c3ccc4ncsc4c3)sc2c1	x	u	17µM*	x	4µM*
Cc1c(NC(=O)c2ccc(Br)o2)cccc1C(=O)O	u	u	21µM*	-4%	2.5µM*
Cc1cc(C)c2oc(-c3cccc(N)c3)nc2c1	x	3.5µM*	3.8µM*	x	u
COc1ccc(Nc2cc(C(=O)NCc3ccco3)c3ccccc3n2)cc1	8%	0%	2%	5%	-5%
COc1ccc(/C=N/Nc2ncccc2[N+](=O)[O-])c(OC)c1	11µM*	u	1.1µM*	11µM*	3.5µM*
COc1ccc(-c2n(CC(=O)OC3CC(C)CCC3C(C)C)c3ccccc3[n+]2C)cc1 (stereo not drawn)	x	-9%	-8%	3.5µM*	-12%
SMILES	SMN2 splice up	NPC1 promoter act	FLuc modulator	Luc counter	Rab9 promoter act
Nc1ccn(Cc2cccc(F)c2)n1	x	-4%	2%	-3%	-4%
COc1ccc(NC(=O)c2ccccc2NC(=O)NC2CCCCC2)cc1	20%	21%	5.4µM*	-2%	18%
COc1ccccc1NC(=O)C(Cc1ccccc1)NS(=O)(=O)c1ccc2c(c1)c(=O)n(C)c(=O)n2C (stereo not drawn)	-6%	x	-6%	x	x
CCN(C(=O)c1cc2c(Cl)nc3ccccc3c2s1)c1cccc(Cl)c1	-6%	x	-17%	x	x
Cc1nc2cc(-c3cccc(Cl)c3)nn2c(N2CCN(C(=O)c3ccco3)CC2)c1C	-5%	-2%	17µM*	14%	3%
Cc1ccccc1NC(=O)Cn1c(C)nc2ccc(NC(=O)C3CC3)cc2c1=O	4%	0%	6%	-2%	1%
CCN(CC)S(=O)(=O)c1ccc2c(c1)c(=O)c(C(=O)N1CCN(c3cc(Cl)ccc3C)CC1)cn2C	-7%	x	-2%	x	x
O=C(NCc1cccs1)c1ccc(CSc2nc3cccnc3n2Cc2ccccc2F)cc1	x	x	-17%	x	x
Cc1ccc(-n2nnc(-c3nccn3C)n2)cc1	x	0.5µM*	1.3µM*	x	0.35µM*
CCCNC(=O)Cn1nc(-c2ccc(C)cc2)c2cnc3ccc(CC)cc3c21	x	x	-6%	x	x
CCNC(=O)c1ccc(CSc2nc3ccccc3s2)cc1	x	6%	5.4µM*	x	-1%
CCCCN(c1ccccc1)c1ncnc2c1cnn2-c1ccc(Cl)cc1	x	x	13µM*	x	x
Cc1ccc(NC(=S)NC(=O)c2ccccc2)cc1NC(=S)NC(=O)c1ccccc1	x	u	-17%	x	1.8µM*
CCCOc1ccc(C(=O)Nc2cccc(NC(=O)c3ccc(Cl)cc3Cl)c2)cc1	-23%	x	-1%	x	x
COc1ccc(N(C(=O)COc2ccc(Br)cc2)S(=O)(=O)c2ccc(C)cc2)cc1	1%	x	-4%	x	x
CCc1ccc(OCC(=O)Nc2ncn[nH]2)cc1	u	u	13µM*	-5%	4.5µM*
COc1ccccc1C(=O)Nc1onc2c1CCCC2	3.5µM*	x	2.7µM*	x	x
COc1ccccc1N1CCN(/N=C/c2cc(OC)c(O)c(OC)c2)CC1	27%	-2%	u	-1%	0%
CN1CCC[C@H](C(=O)OCC(=O)[C@]2(O)CC[C@@H]3[C@H]4CCC5=CC(=O)CC[C@@]5(C)[C@H]4[C@@H](O)C[C@]32C)C1	0%[9.22 µM]	x	x	-1%[7.66 µM]	x
O=C(Nc1sc2c(c1C(=O)NCc1cccnc1)CCCC2)c1cc(=O)c2ccccc2o1	9%	x	5%	x	x
Fc1ccc(-c2nnc(-c3ccc(F)cc3)o2)cc1	x	2.8µM*	4.3µM*	x	u
CCN(CC)c1ccc2cc(-c3nnc(-c4ccncc4)o3)c(=O)oc2c1	11µM*	u	u	0%	u
CC1CC(C)(C)NC(=S)N1CCCC(=O)Nc1ccc2c(c1)OCCO2 (stereo not drawn)	19%	0%	27µM*	-3%	u
O=C(Nc1ccn(-c2ccccc2)n1)c1ccc(Cl)cc1	7%[1.84 µM]	13%	13µM*	-4%	16%
Nn1c(CSc2ccccn2)nc2ccccc2c1=O	11µM*	4µM*	19µM*	-5%	u
SMILES	SMN2 splice up	NPC1 promoter act	FLuc modulator	Luc counter	Rab9 promoter act
CCC(C)C(=O)Nc1nc2ccc(S(C)(=O)=O)cc2s1 (stereo not drawn)	6%	11%	-12%	-1%	17%
COc1cc(/C=C2/SC(=S)N(CC(=O)O)C2=O)ccc1OC(=O)c1cccs1	x	0%	4.8µM*	x	3%
COc1cccc(/C=N/Nc2cc(N3CCOCC3)ncn2)c1O	x	-31%	8.5µM*	x	-36%
Cc1ccc(C(=O)NCCCc2ccccc2)c(Cl)c1	x	2.5µM*	8.5µM*	x	2.2µM*
Cc1cc(N/N=C/c2ccc(N(C)C)cc2)c2ccccc2n1	x	-3%	u	x	-3%
CC1CCC(C(=O)NC(C(=O)OCC(=O)c2ccccc2)C(C)C)CC1 (stereo not drawn)	-67%	x	u	x	x
